Assay results published in PubChem BioAssay.
Calls of active or inactive are those of the source.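 Rule for the calls, unless noted: active = inhibition of the reporter signal at or above 50%; inactive = inhibition below 50%.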

How the values were obtained:
[1] = inhibitors of TNFa-induced NFkB p65 translocation, primary screen, imaging, HUVEC, MLSMR starter and 10KST1 sets (AID 438;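 active = inhibition above 20% together with a positive visual image hit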;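 note: compound added about 3h40 before a 20 min TNFalpha stimulation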;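 for inhibition: signal is the nuclear over cytoplasmic p65 intensity ratio per well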); conditions: HUVEC TNFa-induced p65 nuclear translocation; cell count: measured here: nuclei count (cytotoxicity indicator), at 2.08 µM; inhibition: at 2 µM, stronger effect = higher value, 0% TNFa-plus-vehicle, 100% no-TNFa wells
[2] = inhibitors of mutant huntingtin aggregation, primary screen, imaging, exon1htt(103Q)mCFP cells, high-content imaging (AID 483;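 active = visual image review flags a hit and inhibition of aggregation exceeds 20%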;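 note: compound exposure lasted 3 days before fixation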;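 for nuclei count: percent of the per-plate median nuclei count of sample wells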); conditions: exon1htt(103Q)mCFP cell line, aggregate imaging, at 2 µM; inhibition of aggregation: stronger effect = higher value; nuclei count: measured here: cell count, toxicity
[3] = inhibitors of E-selectin induction by TNFa, primary screen, imaging, HUVEC, immunofluorescence, MLSMR starter and 10KST1 sets (AID 487;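 active = visually confirmed hit in the image check and inhibition above 20%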;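 for inhibition: signal is fraction of cell area covered by stained E-selectin grains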;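 for nuclei count: 100% = median nuclei count of all wells on the same plate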); conditions: HUVEC TNFalpha-induced E-selectin immunofluorescence imaging, at 2 µM; inhibition: stronger effect = higher value; nuclei count: measured here: cell number, toxicity
[4] = target: Voltage-gated potassium channel subunit beta-2 (Rattus norvegicus) (UniProt P62483); assay: KvBeta enzyme negative modulators, primary screen, biochemical, NADPH fluorescence (AID 622;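 active = fluorescence slope higher than the sample average by over 3 SD, cut at about -0.22 in these data, passing the limit was not always enough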;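 note: slope of raw intensity against log time taken from 70 to 1610 s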); conditions: recombinant KvBeta, 4-cyanobenzaldehyde reduction, at 10 µM, stronger effect = higher value
Sequence of Voltage-gated potassium channel subunit beta-2 (Rattus norvegicus) (P62483 whole entry, looked up): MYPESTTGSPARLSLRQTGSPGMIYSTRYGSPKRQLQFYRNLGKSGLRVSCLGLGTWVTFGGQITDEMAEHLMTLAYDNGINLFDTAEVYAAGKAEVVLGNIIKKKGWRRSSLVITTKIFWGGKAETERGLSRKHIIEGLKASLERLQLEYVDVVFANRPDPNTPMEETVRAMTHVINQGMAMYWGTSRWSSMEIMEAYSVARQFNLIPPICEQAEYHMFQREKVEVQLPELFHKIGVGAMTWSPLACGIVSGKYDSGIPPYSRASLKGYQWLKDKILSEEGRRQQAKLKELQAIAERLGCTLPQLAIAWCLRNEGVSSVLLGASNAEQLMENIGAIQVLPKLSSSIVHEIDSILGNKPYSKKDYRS

[5] = target: Voltage-gated potassium channel subunit beta-2 (Rattus norvegicus) (UniProt P62483); assay: KvBeta positive modulators, primary screen, biochemical, NADPH fluorescence (AID 623;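 active = NADPH fluorescence slope more negative than the mean of all samples by about 3 SD, 99.7% confidence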;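 note: fluorescence intensity change per second fitted from 20 to 320 s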); conditions: Recombinant KvBeta, NADPH fluorescence decrease slope, 10 min; at 10 µM; stronger effect = lower value
[6] = target: Alpha-2C adrenergic receptor (Homo sapiens) (UniProt P18825); assay: modulators of alpha2C/GIRK thallium flux, primary screen, cell-based, HEK293 alpha2C/GIRK1/2 (AID 624;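 active = fluorescence slope after compound addition differing from the mean of all screened samples at 99.7% confidence, in either direction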;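 note: slope of fluorescence ratio to pre-addition baseline per second over 15 to 24 s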); conditions: thallium flux BTC fluorescence, at 10 µM, actives lie on both sides
Sequence of Alpha-2C adrenergic receptor (Homo sapiens) (P18825 whole entry, looked up): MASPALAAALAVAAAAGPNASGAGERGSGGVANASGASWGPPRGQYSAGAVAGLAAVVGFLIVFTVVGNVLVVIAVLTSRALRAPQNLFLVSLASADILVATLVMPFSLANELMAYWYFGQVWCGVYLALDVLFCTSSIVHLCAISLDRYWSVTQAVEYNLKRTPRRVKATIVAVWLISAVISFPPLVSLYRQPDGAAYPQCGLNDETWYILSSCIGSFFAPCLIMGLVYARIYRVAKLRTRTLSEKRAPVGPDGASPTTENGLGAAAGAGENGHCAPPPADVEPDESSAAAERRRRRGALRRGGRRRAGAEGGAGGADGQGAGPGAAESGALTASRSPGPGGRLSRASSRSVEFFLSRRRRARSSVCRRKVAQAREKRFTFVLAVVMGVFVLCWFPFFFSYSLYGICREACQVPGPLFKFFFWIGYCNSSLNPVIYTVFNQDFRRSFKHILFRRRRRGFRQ

[7] = inhibitors of Sendai virus-induced IRF3 signaling, primary screen, TLR/RLR signaling modifier project, cell-based, Sendai virus stimulus, luciferase, 10K MLSCN set (AID 602276;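 active = inhibition at or above 50% at 10 µM; inactive = inhibition below 50%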;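 note: firefly luciferase from ISG56 promoter only with Renilla not read in this screen; 0% = Sendai virus plus DMSO and 100% = medium plus DMSO without virus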); conditions: HEK293 RL24 IRF3 luciferase reporter, at 10 µM, stronger effect = higher value
[8] = inhibitors of poly I:C-induced TLR3 signaling, primary screen, cell-based, poly I:C stimulus, luciferase, 10K MLSCN set (AID 602277); conditions: HEK293-TLR3 RL24 IRF3 luciferase reporter, at 10 µM, stronger effect = higher value

Row | Structure (SMILES) | cell count [1] | inhibition [1] | inhibition of aggregation [2] | nuclei count [2] [%] | inhibition [3] | nuclei count [3] [%] | fluorescence slope [4] | NADPH fluorescence slope [5] | slope [6] | inhibition [7] | inhibition [8]
1 | c1ccc(-n2ncc3c(NCc4cccs4)ncnc32)cc1 | 338 | -5.7% (inactive) | -6% (inactive) | 94.4 | -3.7% (inactive) | 118 | -0.415 (inactive) | -4.2e-05 (inactive) | 0.00561 (inactive) | -19.7% (inactive) | -78.7% (inactive)
2 | O=C(CCNS(=O)(=O)c1cccs1)Nc1ccccc1F | 714 | -16.8% (inactive) | -2.2% (inactive) | 102 | -9.8% (inactive) | 109 | -0.3 (inactive) | -6.3e-05 (inactive) | 0.00565 (inactive) | 6.58% (inactive) | 7.01% (inactive)
3 | CC(=O)c1cc(F)c(N2CCN(C(=O)Cc3ccccc3)CC2)cc1C | 774 | -3.9% (inactive) | -30.4% (inactive) | 84.3 | -25.8% (inactive) | 110 | -0.493 (inactive) | -6.1e-05 (inactive) | 0.00566 (inactive) | 3.34% (inactive) | 0.856% (inactive)
4 | Cc1ccccc1Cc1c(C)nc2c(C(=O)N3CCN(Cc4ccc5c(c4)OCO5)CC3)cnn2c1C | 631 | -4.4% (inactive) | 19.5% (inactive) | 132 | -11.8% (inactive) | 95.4 | -0.415 (inactive) | -1.3e-05 (inactive) | 0.00443 (inactive) | 10.8% (inactive) | 27.9% (inactive)
5 | O=C(CSCc1ccc(F)cc1)NC1CCCC1 | 750 | -2.8% (inactive) | 12.7% (inactive) | 101 | 33% (inactive) | 93.5 | -0.493 (inactive) | -5.3e-05 (inactive) | 0.00649 (inactive) | -26.1% (inactive) | -75.4% (inactive)
6 | CC1CCN(C(=O)CSc2nnc(-c3ccc(S(=O)(=O)N4CCOCC4)cc3)n2C)CC1 | 446 | 3.5% (inactive) | -5.5% (inactive) | 97.2 | -169% (inactive) | 114 | -0.612 (inactive) | -4.4e-05 (inactive) | 0.00393 (inactive) | 3.11% (inactive) | 0.175% (inactive)
7 | CCCCOCCCNC(=O)c1ccc(NC(C)=O)cc1 | 416 | -1.6% (inactive) | 1.3% (inactive) | 99.3 | 8.8% (inactive) | 115 | -0.45 (inactive) | 7.9e-06 (inactive) | 0.00392 (inactive) | -11% (inactive) | 3.52% (inactive)
8 | CC(=O)NCCOc1cccc(OCCNC(C)=O)c1 | 369 | 2.8% (inactive) | 6.8% (inactive) | 103 | -22.5% (inactive) | 117 | -0.432 (inactive) | 4e-05 (inactive) | 0.00674 (inactive) | -7.84% (inactive) | -11.9% (inactive)
9 | N#Cc1c(N)nc2c(c1-c1ccncc1)CCCCC2 | 658 | 3.9% (inactive) | 0% (inactive) | 106 | 4.5% (inactive) | 103 | -0.577 (inactive) | -5.4e-05 (inactive) | 0.00353 (inactive) | 12.7% (inactive) | 12.3% (inactive)
10 | Cc1ccc(Cn2ccc(NC(=O)c3cc(-c4cccs4)on3)n2)cc1 | 407 | 0.9% (inactive) | -11.4% (inactive) | 96.9 | -33.4% (inactive) | 99.3 | -0.493 (inactive) | -1.8e-05 (inactive) | 0.00693 (inactive) | -3.96% (inactive) | -7.39% (inactive)
11 | O=C(COC(=O)C1CC(=O)N(c2ccccc2)C1)c1ccccc1 (stereo not drawn) | 603 | 2.4% (inactive) | -21% (inactive) | 99.9 | -21% (inactive) | 123 | -0.604 (inactive) | -2.9e-05 (inactive) | 0.00601 (inactive) | -13.2% (inactive) | -4.16% (inactive)
12 | CN1CCN(Cc2nc3c(c(=O)n(C)c(=O)n3C)n2Cc2ccccc2Cl)CC1 | 746 | -15.7% (inactive) | 4.7% (inactive) | 100 | -14.4% (inactive) | 105 | -0.409 (inactive) | -2e-05 (inactive) | 0.00482 (inactive) | 4.15% (inactive) | 45.1% (inactive)
13 | CCC(C)(C(=O)NC1CCCCC1)N(Cc1ccco1)C(=O)c1cnccn1 (stereo not drawn) | 471 | 0.3% (inactive) | 16.1% (inactive) | 89.9 | -23.4% (inactive) | 110 | -0.376 (inactive) | -4.2e-05 (inactive) | 0.00684 (inactive) | 10.7% (inactive) | 27.6% (inactive)
14 | Cn1c(=O)[nH]c(=O)c2c1nc(N1CCNCC1)n2CCOc1ccccc1 | 321 | -3.8% (inactive) | 2.5% (inactive) | 104 | -91.3% (inactive) | 124 | -0.513 (inactive) | 4.4e-05 (inactive) | 0.00611 (inactive) | -11.6% (inactive) | 1.53% (inactive)
15 | O=C(NCc1cccnc1)C1CCCN(S(=O)(=O)c2ccc(Cl)cc2)C1 (stereo not drawn) | 638 | -48% (inactive) | -4.5% (inactive) | 98 | -19.2% (inactive) | 104 | -0.601 (inactive) | -4.7e-05 (inactive) | 0.00732 (inactive) | -7.82% (inactive) | -2.22% (inactive)
16 | O=C(CNc1ccc(Oc2ccccc2)cc1)N1CCOCC1 | 622 | -26.3% (inactive) | 2.1% (inactive) | 103 | -25.6% (inactive) | 97.4 | -0.541 (inactive) | -0.000138 (inactive) | 0.00652 (inactive) | 18.1% (inactive) | 3.08% (inactive)
17 | Cc1ccccc1-n1nc(C)c2cc(C(=O)NCc3cccnc3)sc21 | 374 | -1.1% (inactive) | -18.9% (inactive) | 116 | -51.5% (inactive) | 113 | -0.493 (inactive) | -6.5e-05 (inactive) | 0.0199 (active) | 10.7% (inactive) | 44.3% (inactive)
18 | O=C(CN1C(=O)COc2ccccc21)N(Cc1cccnc1)Cc1ccccc1F | 661 | -2.9% (inactive) | -5.5% (inactive) | 77.4 | -6.3% (inactive) | 106 | -0.324 (inactive) | -5.8e-05 (inactive) | 0.00465 (inactive) | 15.9% (inactive) | 32.6% (inactive)
19 | O=c1[nH]c(NCc2ccco2)nnc1Cc1ccccc1Cl | 643 | 1.8% (inactive) | -15.1% (inactive) | 111 | -18.6% (inactive) | 124 | -0.515 (inactive) | -0.000182 (inactive) | 0.0051 (inactive) | 6.89% (inactive) | 40.7% (inactive)
20 | COc1cc(OC)c2c(c1)OC(c1ccc(OC)c(OC)c1)C(O)C2=O (stereo not drawn) | 524 | 2.6% (inactive) | -8.9% (inactive) | 104 | -60% (inactive) | 115 | -0.5 (inactive) | -2.5e-05 (inactive) | 0.00643 (inactive) | 10.3% (inactive) | 3.76% (inactive)
21 | COc1ccc(C(=O)NCc2nnc(SCC(=O)Nc3cc(C)cc(C)c3)o2)cc1OC | 611 | -14.4% (inactive) | 14% (inactive) | 76.5 | -100% (inactive) | 115 | -0.272 (inactive) | -1e-05 (inactive) | 0.00582 (inactive) | 9% (inactive) | 9.85% (inactive)
22 | Cc1ccc(-c2nn(C)c(=O)c3ccccc23)cc1S(=O)(=O)NCCN1CCOCC1 | 325 | 5% (inactive) | 13.3% (inactive) | 100 | -24.7% (inactive) | 113 | -0.468 (inactive) | 4.7e-05 (inactive) | 0.00544 (inactive) | -17.1% (inactive) | 3.02% (inactive)
23 | COc1ccc(C2C(C(=O)c3sc(C)nc3C)=C(O)C(=O)N2CCN(C)C)cc1OC (stereo not drawn) | 539 | 13.4% (inactive) | -5.5% (inactive) | 96.8 | 10.8% (inactive) | 103 | -0.6 (inactive) | -7.9e-05 (inactive) | 0.0037 (inactive) | -1.16% (inactive) | 4.66% (inactive)
24 | CCOC(=O)c1nnc(-c2ccccc2)o1 | 620 | 2.2% (inactive) | -2.9% (inactive) | 114 | -14.5% (inactive) | 89.7 | -0.592 (inactive) | -3.3e-05 (inactive) | 0.00603 (inactive) | 17.6% (inactive) | -1.89% (inactive)
25 | Cn1c(=O)n(Cc2ccc(F)cc2)c(=O)c2c1nc1n2CCCN1Cc1ccccc1 | 698 | 1.6% (inactive) | -3.6% (inactive) | 119 | -41.3% (inactive) | 148 | -0.448 (inactive) | -6e-05 (inactive) | 0.00383 (inactive) | 7.62% (inactive) | 12.8% (inactive)
26 | O=C(COC(=O)C1CC1)c1c[nH]c2ccccc12 | 468 | 4.3% (inactive) | 3% (inactive) | 114 | -24.9% (inactive) | 103 | -0.587 (inactive) | -2.6e-05 (inactive) | 0.00646 (inactive) | -49.1% (inactive) | -96.8% (inactive)
27 | CC1(C)CC(=O)C(C(=O)CCCCC(=O)C2C(=O)CC(C)(C)CC2=O)C(=O)C1 | 269 | 3.6% (inactive) | 18% (inactive) | 100 | 19% (inactive) | 80 | -0.415 (inactive) | 1.6e-05 (inactive) | 0.00351 (inactive) | -6.03% (inactive) | -20.4% (inactive)
28 | CCCOC(=O)C1C2C=CC3(CN(c4cccc(Cl)c4)C(=O)C13)O2 (stereo not drawn) | 743 | -5.5% (inactive) | -3.6% (inactive) | 95.4 | -55.3% (inactive) | 116 | -0.491 (inactive) | 1.7e-05 (inactive) | 0.00748 (inactive) | 12.8% (inactive) | 28.1% (inactive)
